Source: PubChem
SMARCA2 activ: increases SMARCA2 function in MMTV reporter cells | MG213 cells, MMTV-luciferase reporter, dexamethasone, overnight | activation, % at 9.1 µM | 370,000 compounds, 1% hits | AID 652017; in the data active means activation above about 7.8%;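 further: 0% = vehicle wells and 100% = reference activator wells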
PG9 Ab binder: small molecules binding HIV-1 gp120 antibody PG9. TR-FRET gp120-PG9 antibody binding. inhibition, % at 6.7 µM. 360,000 compounds, 0.43% hits. AID 624416; in the data active means inhibition above about 8.5%
HSP90 refold inh: inhibitors of HSP90 luciferase refolding in rabbit reticulocyte lysate; luciferase refolding luminescence, 3 h; 290,000 compounds, 0.91% hits; inhibition, % at 5.6 µM;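 active means inhibition above the screen-wide mean plus 3 SD, computed separately per campaign, cut at about 16% in these data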;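 further: 0% = DMSO wells and 100% = 60 µM geldanamycin wells; inhibitors lower the luminescence because luciferase stays unfolded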
AI-2 QS modul: modulators of Vibrio harveyi AI-2 quorum sensing system | Vibrio harveyi JMH597 AI-2 luminescence/OD600 ratio, 9 h; active compounds read low; strain lacks LuxN and CqsS sensors; 0 = neutral-control median | activity change, % at 7.5 µM | 300,000 compounds, 0.4% hits | AID 2094; in the data active means activity change below about -75%, passing the limit was not always enough; inconclusive means no clear call, values can overlap the other calls;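 further: luminescence divided by OD600 gain over 9 h not by final OD600 alone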
GAA850 FXN act: increases GAA850 frataxin promoter reporter activity; AID 540364; activation, % at 6 µM; HEK293 lucGAA850 FXN promoter luciferase reporter, 24 h; percent of 10 µM SAHA response; 360,000 compounds, 0.56% hits;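 active means activation above the average of all compounds screened plus 3 SD, cutoff fixed separately per campaign, cut at about 7.5% in these data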;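 further: 0% = DMSO wells and 100% = 10 µM SAHA wells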
HSF1 inhib: HSF1 inhibition | NIH3T3-HGL HSE-luciferase, MG132-induced, luminescence 8 h; active compounds read low | activity change, negative = inhibition, % at 7.5 µM (by protocol) | 300,000 compounds, 0.77% hits | AID 2098;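 active means more than half of replicate wells show activity change below -50%, luminescence cut by over half; inconclusive means some wells, but at most half, below -50%; inactive means no replicate well below -50%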;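 further: luciferase reports HSF-1 transcriptional activity via heat shock element; 0% = median of DMSO wells and -100% = zero luminescence signal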
GAA30 counter: GAA30 FXN promoter activation counter-screen; shares compounds with GAA850 FXN act; HEK293 lucGAA30 FXN promoter luciferase, 24 h; DMSO = 0%, 5 µM ipriflavone = 100%; activation, % at 6 µM; 1,900 compounds, 66% hits;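 active means mean activation above the mean of solvent-only control wells plus 3 SD, cut at about 22% in these data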;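 further: counterscreen of GAA850 promoter hits where activity marks nonselective or luminescence artifacts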
FXN GAA850 conf: confirmation of GAA850 frataxin (FXN) promoter activators. shares compounds with GAA850 FXN act. HEK293 lucGAA850 FXN promoter luciferase reporter, 24 h; 100% = activation by SAHA. activation, % at 6 µM. 1,900 compounds, 86% hits. AID 588351;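 active means mean activation above a set limit taken from the primary screen, cut at about 8% in these data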;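 further: 0% = DMSO wells and 100% = 10 µM SAHA wells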
PG9 bind confirm: confirmation of small molecules binding HIV-1 gp120 antibody PG9; TR-FRET PG9 antibody binding, biochemical; 1,500 compounds, 90% hits; inhibition, % at 6.7 µM; AID 651571; shares compounds with PG9 Ab binder; in the data active means inhibition above about 9%
PGV04 Ab binding: binds control antibody PGV04 in PG9 binder counter-screen; shares compounds with PG9 Ab binder; TR-FRET PGV04 antibody-gp120 binding, biochemical; inhibition, % at 6.7 µM; 1,500 compounds, 95% hits; AID 651604; in the data active means inhibition above about 9.5%
SMARCA2 act conf: confirmation of SMARCA2 (BRM) function activators. shares compounds with SMARCA2 activ. 3,500 compounds, 30% hits. activation, % at 9.1 µM. AID 652260. MG213 cells, MMTV-luciferase with dexamethasone, luminescence, overnight; MG213 cells expressing E1A, Rb sequestered; DMSO wells 0%, reference activator 100%;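 active means activation above its plate's cutoff, the mean activation of tested wells plus 3 SD, cut at about 7.9% in these data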
VP16 Luc act: activates GAL4-VP16 luciferase, flagging SMARCA2 activator hits; shares compounds with SMARCA2 activ; activation, % at 9.1 µM; 3,500 compounds, 41% hits; HEK293 GAL4-VP16 pG5luc reporter, luciferase luminescence; scaled: DMSO wells 0%, SAHA wells 100%;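 active means activation above the solvent-only control well mean plus 3 SD, averaged across control plates, cut at about 5.2% in these data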
The depositor's hits bear a star; ? = inconclusive; nt = not tested or not shown. This is a sample that favours compounds with a hit; in the whole collection about 3.4% have one here.

SMILES	SMARCA2 activ	PG9 Ab binder	HSP90 refold inh	AI-2 QS modul	GAA850 FXN act	HSF1 inhib	GAA30 counter	FXN GAA850 conf	SMARCA2 act conf	VP16 Luc act	others
COc1cccc2cc(C(=O)C3=C(O)C(=O)N(c4cc(C)on4)C3c3cccs3)oc12 (stereo not drawn)	-1	4	0	8	0	-2	nt	nt	nt	nt
Cc1ccccc1Br	-5	-3	nt	nt	nt	nt	nt	nt	nt	nt
O=C(c1ccccc1Oc1ccccc1)N1CCC(Oc2cccnc2)CC1	-2	nt	nt	nt	nt	nt	nt	nt	nt	nt
COC(=O)C1=CN(c2ccc(F)cc2)C(N)=C(C#N)C1c1ccc(-c2ccccc2)cc1 (stereo not drawn)	-5	1	nt	nt	nt	nt	nt	nt	nt	nt
COc1ccc(CCN(C)C(=O)CCc2nnc(-c3ccccc3)o2)cc1OC	11*	-1	0	22	9.3*	7	110*	31*	13*	7.3*
O=C(/C=C/Sc1ccccc1)c1ccc(Cl)cc1	8.1*	-2	-4	-53	12*	122	86*	58*	5	6.4*
O=C(CSc1nnc(-c2ccc(Cl)cc2)n1C1CCCCC1)NN=Cc1c(O)ccc2ccccc12	-5	nt	nt	nt	nt	nt	nt	nt	nt	nt
c1ccc2nc3c(nc2c1)c1ccccc1n3CCN1CCOCC1	11*	2	1	21	12*	35	52*	24*	7.9*	4
COc1ccc(CCNC(=O)C2Cc3ccccc3C(=O)O2)cc1 (stereo not drawn)	-2	-2	-3	nt	1	-4	nt	nt	nt	nt
OCCCNc1c2ccccc2nc2ccccc12	19*	-2	3	16	13*	12	-15	119*	145*	1
C=Cc1ccc(C(=O)N2CCC(n3nnc4ncccc43)CC2)cc1	-1	nt	nt	nt	nt	nt	nt	nt	nt	nt
CC1(C(=O)Nc2nc3ccccc3s2)CC1(Br)Br (stereo not drawn)	9.0*	0	-4	9	11*	9	103*	36*	6	5.2*
C[C@@H]1CN([C@@H](C)CO)C(=O)CCCn2nncc2CO[C@@H]1CN(C)C(=O)Nc1cccc(C(F)(F)F)c1	-2	-1	nt	nt	0	nt	nt	nt	nt	nt
CCS(=O)(=O)N1CCCC(C(=O)c2ccc(OC)cc2C)C1 (stereo not drawn)	-1	-1	2	52	0	0	nt	nt	nt	nt
CN(C)CCNc1ccc2ncn3c4ccc(O)cc4c(=O)c1c23	15*	-23	nt	nt	8.4*	nt	-42	26*	141*	2
CCC[N+]1(CC#CC(O)(c2ccccc2)C2CCCCC2)CCCCC1 (stereo not drawn)	-2	1	2	17	-3	-5	nt	nt	nt	nt
COc1nc(=O)n(C2C=CC(=O)O2)cc1F (stereo not drawn)	15*	2	nt	nt	14*	nt	-20	0	23*	5.7*
CN(C)CCNc1ccc(-c2nn(C)c(=O)c3ccccc23)cc1[N+](=O)[O-]	-1	-1	1	0	2	-4	nt	nt	nt	nt
COc1ccccc1CCNC(=O)CSc1nc2c([nH]1)c(=O)n(C)c(=O)n2C	-2	nt	nt	nt	nt	nt	nt	nt	nt	nt
COC(=O)c1cc(-c2ccc(OC)cc2)on1	0	1	-3	11	-1	-4	nt	nt	nt	nt
Cc1cc(C)c2c(N)c(C(=O)Nc3ccc([N+](=O)[O-])cc3)sc2n1	8.5*	-1	-7	6	9.4*	21	98*	32*	5	10*
O=C(N/N=C/c1ccccn1)c1ccc(Br)cc1	12*	0	1	?	23*	8	-105	-31	-8	25*
O=C(CS(=O)(=O)c1ccccc1)N1CCc2ccccc21	10*	0	-2	23	8.5*	12	99*	30*	8.5*	9.8*
O=C(C(=O)N1CCC(CNC(=O)c2cccs2)CC1)c1cc2ccccc2o1	-6	-3	nt	nt	nt	nt	nt	nt	nt	nt
CCOC(CN=c1nc(N(C)C)ss1)OCC	14*	2	nt	nt	8.2*	nt	-15	10*	5	5.7*
SMILES	SMARCA2 activ	PG9 Ab binder	HSP90 refold inh	AI-2 QS modul	GAA850 FXN act	HSF1 inhib	GAA30 counter	FXN GAA850 conf	SMARCA2 act conf	VP16 Luc act	others
NC(=O)CC1C(=O)N(c2ccccc2)C(=S)N1NC(=O)c1ccccc1 (stereo not drawn)	8.0*	0	2	5	8.9*	9	77*	20*	7	2
Cc1c(C(=O)Nc2nccs2)oc2ccc(F)cc12	1	1	nt	nt	5	nt	nt	nt	nt	nt
COc1ccc(C2CC(=O)N(C)c3ccccc3S2)cc1OC (stereo not drawn)	10*	-3	5	20	8.4*	9	122*	45*	12*	9.6*
c1cc(-c2nnc3n2N=C(c2ccc4c(c2)OCO4)CS3)ccn1	-4	nt	nt	nt	nt	nt	nt	nt	nt	nt
Nc1c(Br)cc2oc(-c3ccccc3)nc2c1Br	9.5*	-3	1	3	7.9*	5	102*	41*	12*	7.2*
O=C1N/C(=C/c2ccc(N3CCOCC3)o2)C(=O)N1c1ccccc1	14*	-3	-1	nt	11*	nt	54*	19*	3	2
O=C(C(=O)N1CCN(S(=O)(=O)c2ccc(Cl)cc2)CC1)c1cccc(C(F)(F)F)c1	-5	0	nt	nt	nt	nt	nt	nt	nt	nt
COc1ccc2c(CC(=O)Nc3ncc(C)s3)coc2c1	29*	0	2	21	8.7*	14	91*	55*	42*	4
CC(C)c1ccc(N(C(=O)c2ccco2)C(C(=O)NC2CCCC2)c2ccncc2)cc1 (stereo not drawn)	8.0*	-2	-5	10	10*	21	106*	38*	3	3
CCn1c2ccccc2c2cc(NC(=O)COC(=O)c3cc(F)ccc3F)ccc21	-1	nt	nt	nt	nt	nt	nt	nt	nt	nt
